The values below come from PubChem BioAssay.

The source made the active and inactive calls. Unless noted, the rule behind the calls is not given here.

For experiment [1], the system named is Wnt5a (protein binding on small-molecule microarray). Put plainly: small molecules binding Wnt5a protein – biophysical, small-molecule microarray, 635/667 nm fluorescence, primary screen (AID 1142).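 Note: fluorescence read at 667 nm with signal to noise per printed feature.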 As to conditions: 635 nm fluorescence, higher = more signal.
Experiment [2] in a line: ATP-based viability of Huh7 replicon cells – cell-based, CellTiter-Glo luminescence, basal, 48 h, cytotoxicity control for HCV replication inhibitor project, primary screen (AID 1143).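 Note: Huh7 hepatoma cells carrying a hepatitis C replication reporter with no stimulus; test concentration not given here.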 As to conditions: higher = more signal, called active from +8 up or from −8 down. (Replicon systems follow genome replication, usually without infectious particles.)
Experiment [3] in a line: Pseudomonas biofilm growth suppression – PAO1 strain, BacTiter-Glo luminescence, LB-PBS, primary screen (AID 1144). The settings on record: P. aeruginosa PAO1 biofilm, 12 h, higher = more signal.
Experiment [4] can be described thus: basal CRE-LacZ reporter activity in PC12 – cell-based, unstimulated, primary screen (AID 1145). The settings on record: no forskolin, luminescence, 4.5 h, higher = more signal, called active from +8 up or from −8 down.
The nature of experiment [5]: forskolin-driven CRE-LacZ activity in PC12 – cell-based, CRE-LacZ reporter, forskolin-stimulated, primary screen (AID 1146).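 Note: PC12 cells with 6xCRE LacZ reporter stimulated by forskolin 10 µM; beta-galactosidase reporter signal reflecting CREB driven transcription.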 As to conditions: luminescence, 4.5 h, higher = more signal, called active from +8 up or from −8 down.
The target in experiment [6] is Streptavidin (Streptomyces avidinii) (UniProt P22629). The experiment is described as follows: compounds binding control protein streptavidin – biophysical, small-molecule microarray, 635/667 nm fluorescence, artefact control for SMM compound annotation, primary screen (AID 1147).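 Note: signal reflects streptavidin binding to arrayed compounds as a control protein.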 The settings on record: higher = more signal.
Chain of Streptavidin (Streptomyces avidinii) (P22629 whole entry, looked up): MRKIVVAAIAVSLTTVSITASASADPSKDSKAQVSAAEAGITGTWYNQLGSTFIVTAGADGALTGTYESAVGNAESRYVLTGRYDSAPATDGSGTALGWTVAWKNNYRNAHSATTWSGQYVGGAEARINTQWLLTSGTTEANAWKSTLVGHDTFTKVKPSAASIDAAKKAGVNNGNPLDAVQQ
The nature of experiment [7]: probe aInhba binding on compound microarray – biochemical, small-molecule microarray, 635/667 nm fluorescence, primary screen (AID 1148).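 Note: score merges 667nm spot fluorescence with signal-to-noise for antibody binding to printed compounds.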 As to conditions: higher = more signal.
The target of experiment [8] is Torsin-1A (Homo sapiens) (UniProt O14656). The experiment is described as follows: TOR1A wild-type binding on microarray – cell lysate, small-molecule microarray, lysate, 635/667 nm, primary screen (AID 1149). As to conditions: COS7 hTOR1A-WT lysate, 635 nm fluorescence, higher = more signal.
Chain of Torsin-1A (Homo sapiens) (O14656 whole entry, looked up): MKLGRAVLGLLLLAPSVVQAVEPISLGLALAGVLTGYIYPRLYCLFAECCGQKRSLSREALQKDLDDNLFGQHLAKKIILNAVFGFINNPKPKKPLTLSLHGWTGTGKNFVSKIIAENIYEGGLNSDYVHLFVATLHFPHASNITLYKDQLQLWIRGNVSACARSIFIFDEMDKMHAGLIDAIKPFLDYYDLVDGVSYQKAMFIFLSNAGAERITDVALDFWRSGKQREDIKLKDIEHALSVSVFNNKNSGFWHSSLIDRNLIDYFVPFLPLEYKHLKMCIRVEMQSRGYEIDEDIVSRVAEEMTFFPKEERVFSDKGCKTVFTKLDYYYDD
For experiment [9] the target is unchanged. Put plainly: torsin A mutant lysate binding on microarrays – cell lysate, small-molecule microarray, COS7 lysate, 635/667 nm fluorescence, primary screen (AID 1150).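 Note: score pools 667 nm emission and signal to noise measuring lysate protein binding.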 The settings on record: COS7 hTOR1A mutant lysate, 635 nm fluorescence, higher = more signal.
Experiment [10] relates to Sonic hedgehog protein (Shh). The experiment is described as follows: Sonic hedgehog microarray binding compounds – biochemical, small-molecule microarray, 635/667 nm fluorescence, primary screen (AID 1151).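 Note: Shh protein binding to compounds spotted on small-molecule microarray slides; score combines spot fluorescence intensity with signal-to-noise across triplicate slides.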 The settings on record: 635 nm fluorescence, higher = more signal.
A short description of experiment [11]: optical density shifts of acrAB sulA E. coli – strain DRC41, OD650, 48 h, E. coli filamentation inducer project, primary screen (AID 1152).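 Note: E. coli MC1000 strain DRC41 lacking acrAB efflux pump and sulA.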 As to conditions: higher = more signal, called active from +8 up or from −8 down.
Experiment [12] can be described thus: probe aLefty1 binding on compound microarray – biochemical, small-molecule microarray, 635/667 nm fluorescence, primary screen (AID 1153).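 Note: score merges spot fluorescence with signal-to-noise ratio from the scanned slide images.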 The settings on record: higher = more signal.
Experiment [13] in a line: plasmodial surface anion channel blockers, osmotic lysis – cell-based, P. falciparum Indochina, OD700, 1 h, primary screen (AID 1154). The settings on record: P. falciparum Indochina infected RBC osmotic lysis, higher = more signal, called active from +8 up or from −8 down.
Experiment [14] can be described thus: plasmodial surface anion channel blockers, osmotic lysis – cell-based, P. falciparum Indochina, OD700, 2 h, primary screen (AID 1155).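 Note: lysis reports solute entry through the parasite surface anion channel PSAC.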 The settings on record: P. falciparum Indochina infected erythrocytes, higher = more signal, called active from +8 up or from −8 down.
Experiment [15] in a line: changes in parasitized red cell lysis, either direction – P. falciparum Indochina, OD700, 3 h, PSAC antagonist project, primary screen (AID 1156). As to conditions: P. falciparum-infected erythrocytes, osmotic lysis, higher = more signal, called active from +8 up or from −8 down.
The nature of experiment [16]: plasmodial surface anion channel blockers, osmotic lysis – cell-based, P. falciparum Indochina, OD700, 18 h, primary screen (AID 1157). The settings on record: P. falciparum Indochina infected erythrocytes, osmotic lysis OD700, 18 h; higher = more signal, called active from +8 up or from −8 down.
Experiment [17] can be described thus: S6 kinase pathway phospho-S6 level changes – cell-based, A549, cytoblot, luminescence, serum-stimulated, primary screen (AID 1158).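 Note: serum-stimulated A549 lung adenocarcinoma cells; signal is phosphorylated S6 detected by cytoblot immunostaining with HRP secondary.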 The settings on record: 5 h, higher = more signal.
For experiment [18], the target named is NADPH oxidase 2 (Homo sapiens) (UniProt P04839). Put plainly: compounds shifting NOX2 Amplex Red fluorescence – cell-based, HEK293-NOX2, PMA-stimulated, NOX inhibitor project, primary screen (AID 1159). Note: test concentration not given here. The settings on record: 45 min, higher = more signal, called active from +8 up or from −8 down.
Chain of NADPH oxidase 2 (Homo sapiens) (P04839 whole entry, looked up): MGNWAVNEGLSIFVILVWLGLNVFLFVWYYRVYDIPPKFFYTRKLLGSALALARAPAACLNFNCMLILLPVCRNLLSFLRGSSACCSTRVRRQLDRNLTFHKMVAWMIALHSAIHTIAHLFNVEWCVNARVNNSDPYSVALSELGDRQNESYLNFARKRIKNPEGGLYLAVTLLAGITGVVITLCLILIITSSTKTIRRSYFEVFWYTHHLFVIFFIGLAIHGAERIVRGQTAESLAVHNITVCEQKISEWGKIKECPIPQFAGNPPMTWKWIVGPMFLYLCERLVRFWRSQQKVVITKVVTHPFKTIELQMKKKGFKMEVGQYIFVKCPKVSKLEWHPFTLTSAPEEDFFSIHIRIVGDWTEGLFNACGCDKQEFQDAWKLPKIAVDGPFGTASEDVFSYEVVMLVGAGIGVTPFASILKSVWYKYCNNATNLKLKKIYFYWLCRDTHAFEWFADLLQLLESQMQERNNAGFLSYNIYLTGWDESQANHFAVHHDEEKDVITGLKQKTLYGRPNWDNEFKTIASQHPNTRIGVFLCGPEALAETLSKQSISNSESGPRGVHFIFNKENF
Experiment [19] addresses NADPH oxidase 4 (Homo sapiens) (UniProt Q9NPH5). Put plainly: compounds shifting NOX4 Amplex Red fluorescence – cell-based, HEK293-NOX4, tetracycline-induced, NOX inhibitor project, primary screen (AID 1160). As to conditions: HEK293-NOX4, Amplex Red H2O2 fluorescence, 45 min; higher = more signal, called active from +8 up or from −8 down.
For experiment [20], the target named is NADPH oxidase 5 (Homo sapiens) (UniProt Q96PH1). The experiment is described as follows: compounds shifting NOX5 Amplex Red fluorescence – cell-based, HEK293-NOX5, NOX inhibitor project, primary screen (AID 1161). The settings on record: HEK293-NOX5, ionomycin, 45 min, higher = more signal.
Chain of NADPH oxidase 5 (Homo sapiens) (Q96PH1 whole entry, looked up): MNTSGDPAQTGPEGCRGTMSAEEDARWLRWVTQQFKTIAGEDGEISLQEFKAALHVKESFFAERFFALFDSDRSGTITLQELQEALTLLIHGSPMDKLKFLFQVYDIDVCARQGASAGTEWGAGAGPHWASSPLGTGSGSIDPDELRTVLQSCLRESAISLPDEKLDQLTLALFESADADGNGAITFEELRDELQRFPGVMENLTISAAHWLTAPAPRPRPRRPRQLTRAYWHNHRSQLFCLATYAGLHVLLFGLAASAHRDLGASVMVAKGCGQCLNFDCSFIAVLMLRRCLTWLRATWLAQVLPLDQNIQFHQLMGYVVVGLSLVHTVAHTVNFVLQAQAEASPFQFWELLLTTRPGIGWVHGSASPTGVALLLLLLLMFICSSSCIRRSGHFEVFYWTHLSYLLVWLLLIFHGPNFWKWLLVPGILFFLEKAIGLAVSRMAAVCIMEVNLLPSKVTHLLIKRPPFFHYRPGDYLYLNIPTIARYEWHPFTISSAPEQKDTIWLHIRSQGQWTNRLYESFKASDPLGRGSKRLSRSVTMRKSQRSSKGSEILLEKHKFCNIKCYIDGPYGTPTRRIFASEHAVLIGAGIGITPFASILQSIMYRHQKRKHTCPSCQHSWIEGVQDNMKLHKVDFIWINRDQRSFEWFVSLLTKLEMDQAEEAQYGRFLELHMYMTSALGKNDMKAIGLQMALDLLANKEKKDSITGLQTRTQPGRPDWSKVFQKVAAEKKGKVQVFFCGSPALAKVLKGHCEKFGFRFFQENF

Chain of NADPH oxidase 4 (Homo sapiens) (Q9NPH5 whole entry, looked up): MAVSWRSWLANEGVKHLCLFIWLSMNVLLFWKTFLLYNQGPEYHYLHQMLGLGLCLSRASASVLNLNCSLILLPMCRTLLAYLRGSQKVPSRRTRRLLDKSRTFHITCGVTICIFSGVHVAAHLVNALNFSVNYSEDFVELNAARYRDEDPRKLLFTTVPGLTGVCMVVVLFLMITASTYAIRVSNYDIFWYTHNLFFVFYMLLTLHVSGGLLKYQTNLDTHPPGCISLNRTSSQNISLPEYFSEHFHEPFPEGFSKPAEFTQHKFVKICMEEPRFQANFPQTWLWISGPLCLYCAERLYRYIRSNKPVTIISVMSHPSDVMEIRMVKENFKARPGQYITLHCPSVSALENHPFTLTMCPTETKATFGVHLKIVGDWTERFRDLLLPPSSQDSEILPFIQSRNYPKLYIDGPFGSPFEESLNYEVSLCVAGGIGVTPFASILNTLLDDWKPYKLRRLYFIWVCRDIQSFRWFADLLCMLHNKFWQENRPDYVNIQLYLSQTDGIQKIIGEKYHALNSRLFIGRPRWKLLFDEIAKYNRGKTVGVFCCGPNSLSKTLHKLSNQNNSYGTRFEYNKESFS

As for `CO[C@@H]1COC(=O)CC=C[C@@H](C)COC(=O)[C@H](COCc2ccccc2)NC(=O)CC=C[C@H]1C`, the composite z-score in [1] is -0.146; in [6], -0.214; in [7] it was -0.128; with Torsin-1A (Homo sapiens) [8], 2.33; with Torsin-1A (Homo sapiens) [9] it was 2.51; in experiment [10], 1.77. This molecule also came in with a composite z-score in experiment [12] of -0.363. The z-score in experiment [2] is 0.185 (inactive); in [3], 0.324 (inactive); in [4], 0.605 (inactive); in experiment [5] it was -0.201 (inactive); in [11], -0.0825 (inactive); in experiment [13] it was 0.391 (inactive). Besides, the z-score in experiment [14] was 0.331 (inactive); in experiment [15], 0.195 (inactive); in [16], 0.403 (inactive); in [17], -0.186; in [18] it was 0.978 (inactive); in [19], -1.24 (inactive). In addition, the z-score in experiment [20] is 0.941.
In the case of `COC(=O)CC=C[C@@H](C)[C@H](OC)c1ccccc1Br`, the composite z-score in experiment [1] is -0.0438; in experiment [6], -0.112; in [7], -0.128; with Torsin-1A (Homo sapiens) [8], 0.258; with Torsin-1A (Homo sapiens) [9] it was 0.466; in experiment [10], 0.153. Moreover, the composite z-score in experiment [12] is -0.245. The z-score is 0.266 (inactive) in experiment [2]; 0.189 (inactive) in experiment [3]; -0.971 (inactive) in [4]; -0.868 (inactive) in [5]; -0.119 (inactive) in experiment [11]; 0.727 (inactive) in [13]. In addition, the z-score was 0.716 (inactive) in experiment [14]; 0.216 (inactive) in experiment [15]; 0.367 (inactive) in experiment [16]; -0.0689 in [17]; -0.524 (inactive) in experiment [18]; 0.055 (inactive) in [19]. In addition, the z-score in experiment [20] is -0.297.
As for `CCN1C(=O)[C@H]2[C@H]3[C@H](O)[C@H](O)CC(=NOCC=C(C)CCC=C(C)C)[C@H]3CC[C@H]2C1=O`, the composite z-score was 0.249 in experiment [1]; -0.298 in experiment [6]; -0.0471 in experiment [7]; 0.896 with Torsin-1A (Homo sapiens) [8]; 0.43 with Torsin-1A (Homo sapiens) [9]; 1.77 in experiment [10]. In [12], this molecule registered a composite z-score of -0.0518. Moreover, the z-score is -0.327 (inactive) in experiment [2]; -0.805 (inactive) in experiment [3]; -0.0223 (inactive) in experiment [4]; -0.323 (inactive) in [5]; 0.376 (inactive) in experiment [11]; 0.955 (inactive) in experiment [13]. Besides, the z-score in experiment [14] is -0.506 (inactive); in experiment [15], -0.527 (inactive); in experiment [16], -0.163 (inactive); in experiment [17], -0.0053; in [18], -0.516 (inactive); in experiment [19], 0.301 (inactive). In addition, in experiment [20], the z-score is -1.52.
Turning to `CO[C@H]1COC(=O)[C@H](C)NC(=O)[C@@H](C)COC(=O)CC=C[C@@H]1C`, the composite z-score was -0.185 in experiment [1]; -0.356 in [6]; -0.016 in [7]; 1.24 in the experiment with Torsin-1A (Homo sapiens) [8]; 0.296 in the experiment with Torsin-1A (Homo sapiens) [9]; 1.47 in [10]. The composite z-score in experiment [12] is -0.251. Moreover, the z-score in experiment [2] was -0.068 (inactive); in experiment [3], -0.865 (inactive); in experiment [4], 0.341 (inactive); in experiment [5], -0.178 (inactive); in experiment [11] it was 0.66 (inactive); in [13] it was 0.945 (inactive). Further, the z-score was 0.54 (inactive) in experiment [14]; 0.795 (inactive) in experiment [15]; 0.465 (inactive) in experiment [16]; 0.0768 in [17]; -0.835 (inactive) in [18]; 0.412 (inactive) in experiment [19]. Further, the z-score in experiment [20] came to 0.193.
